# SARS PLpro yeast – qHTS of Yeast-based Assay for SARS-CoV PLP; S. cerevisiae expressing SARS-CoV PLpro, growth rescue; Potency, µM (titrated, usually from 32.9 µM), for the others: top-dose activity, positive = growth rescue, usual class: activators; 330,000 tested, 0.19% active; AID 485353, 2010; calls by dose curve; also: potency is read from the fitted curve at half-maximal effect; 0% is about no effect; nearly all actives have a fitted effect of over 55% in size
# Sm TGR inh – qHTS Assay for the Inhibitors of Schistosoma Mansoni Peroxiredoxins; Schistosoma mansoni thioredoxin glutathione reductase (TGR), Q962Y6; purified TGR, DTNB reduction, TNB absorbance 405 nm; 360,000 tested, 3% active; Potency, µM (series often up to 114 µM), without a hit: at the highest dose activity change, negative = inhibition, usual class: inhibitors; also: potency is read from the fitted curve at half-maximal effect; % is scaled to controls: 0 for no effect and ±100 for the full control effect; nearly all actives have a fitted effect of over 60% in size
#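 First, TGR (20 nM dispensed) and NADPH were mixed with compound. Second, a 15 min room-temperature incubation followed. Third, further NADPH and then DTNB were added to start the reaction. Finally, TNB absorbance was monitored kinetically.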
# Pf growth 48h – Primary qHTS for delayed death inhibitors of the malarial parasite plastid, 48 hour incubation. P. falciparum luciferase growth in erythrocytes, 48 h. Potency, µM (doses to about 28.7 µM), for the others: at the highest dose activity change, negative = inhibition, usual class: inhibitors. 310,000 tested, 5.9% active. AID 504832, 2011; also: potency is read from the fitted curve at half-maximal effect; % is scaled to controls: 0 for no effect and ±100 for the full control effect
#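 Luminescence readout; reporter = integrated firefly luciferase in P. falciparum. RBC culture at 2% hematocrit, 0.1% parasitemia final, 37 C/5% CO2; decreased signal taken as growth inhibition.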
# HCMV inh – qHTS Assay for inhibitors of the human cytomegalovirus (HCMV) | activity change, negative = inhibition, % at 57.5 µM | HFF cells, HCMV-luciferase reporter, 72 h; stronger effect = lower value | 410,000 tested, 4.5% active; in the data active = activity change below about -60%; inconclusive = no clear call, values can overlap the other calls; inactive = above about -39%; also: % is scaled to controls: 0 for no effect and ±100 for the full control effect
#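 Compounds were evaluated in HFFs infected with an HCMV luciferase reporter virus (MOI 1 PFU/cell). Luciferase in lysates collected 72 h post infection served as the replication measure.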
# Pf growth 96h – Primary qHTS for delayed death inhibitors of the malarial parasite plastid, 96 hour incubation; 320,000 tested, 6.9% active; P. falciparum luciferase reporter growth, 96 h; Potency, µM (highest dose often 28.7 µM), for the others: at the highest dose activity change, negative = inhibition, usual class: inhibitors; also: potency is read from the fitted curve at half-maximal effect; % is scaled to controls: 0 for no effect and ±100 for the full control effect
#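 Delayed-death screen, second-generation endpoint: infected erythrocytes, 2% hematocrit, 0.05% parasitemia final; 96 hours at 37 C, 5% CO2; luciferase detection reagent; luminescence decrease equals reduced growth.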
# HCV inhibitor – qHTS Assay for Inhibitors of Hepatitis C Virus (HCV); Huh7.5.1 HCVcc-Cre infection, luciferase reporter, 44 h; Potency, µM (series often up to 41.8 µM), for the others: at the highest dose activity change, negative = inhibition, most hits filed as inhibitors; 340,000 tested, 3.4% active; also: potency is read from the fitted curve at half-maximal effect; % is scaled to controls: 0 for no effect and ±100 for the full control effect
#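 Cells seeded at 1,000/well and cultured 4 h, then compounds added followed by HCVcc-Cre virus (~0.5 moi). After 44 h further culture, luciferase substrate was added, plates held 15 min at room temperature, and luminescence read for 15 sec.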
# * marks the source's active call; other numbers are inactive results; ? = inconclusive; · = not tested or not shown; [ ] = remark or other dose. A selection: hits, their analogues and other compounds. The true share with any hit is near 15%. Unless noted, calls follow the shape of the dose curve; as a rule, active = well fitted curve in the direction sought with a large enough effect; inconclusive = small, poorly fitted or top-dose-only effect, or another doubt; inactive = no such curve, though single readings can be large; an effect the other way counts as inactive or inconclusive.
SMILES,SARS PLpro yeast,Sm TGR inh,Pf growth 48h,HCMV inh,Pf growth 96h,HCV inhibitor
Cc1ccc(C2CC(=O)Oc3cc(O)ccc32)cc1 (stereo unspecified),7%,2%,33%,-13,-9%,0%[8.37 µM]
CCCC(=O)Oc1ccccc1C1SCc2cc(C)c(C)cc2CS1,1%,3%,17%,-60*,?,-26%
CC(=O)Nc1ccc(S(=O)(=O)N2CCN(C(=O)C3COc4ccccc4O3)CC2)cc1 (stereo unspecified),2%,1%,?,-33,?,?
COc1cccc(/C=N/NC(=O)NC2CCCCC2)c1O,-1%,5%,?,16,?,15%
COC(=O)c1ccc(NC(=O)c2ccc3c(c2)NC(=O)C2CCCN32)cc1 (stereo unspecified),4%,-21%,8.3µM*,·,7.4µM*,-3%
CCc1ccccc1NC(=O)CN1C(=O)C2CCCN2c2ncc(Cl)cc21 (stereo unspecified),-1%,8%,?,-25,26%,?
COc1ccc2nc(SC(C(=O)c3ccccc3)c3ccccc3)nc(C)c2c1 (stereo unspecified),11%,1%,?,-16,13µM*,?
COc1ccc(/C=C/C(O)=C2/C(=O)N(C)C3(C)CC2c2ccccc2O3)cc1 (stereo unspecified),-6%,5%,13µM*,-85*,0%,-17%
COc1ccccc1C1c2[nH]c3ccccc3c2C[C@H]2C(=O)N(C3CCN(Cc4ccccc4)CC3)CC(=O)N12 (stereo partly specified),2%,-8%,1.9µM*,-6,1.5µM*,?
COc1ccc(/C=C2\SC(=O)N(CCC(=O)Nc3ccccc3)C2=O)cc1OC,12%,8%,0%,43,-19%,6%
CC(C)C[C@H](NC(=O)c1[nH]cnc1C(=O)Nc1ccc(Cl)cc1)C(=O)OC(C)(C)C,0%,18%,13µM*,-39,13µM*,36%[8.37 µM]
Cc1ccc(NC(=O)C2CCCCC2C(=O)O)cc1Cl (stereo unspecified),1%,·,16%,-26,?,18%
CC12COC3(C(=O)Nc4ccc(F)cc4)CC1CCC32C (stereo unspecified),-19%,0%,-22%,-33,0%,2%
COc1ccc(CNS(=O)(=O)c2cc3c(cc2Cl)N(C(C)=O)CCO3)cc1,·,-6%,·,42,·,·
CC(C)CNC(=O)c1c(N)n(Cc2ccc3c(c2)OCO3)c2nc3ccccc3nc12,-12%,2%,6.6µM*,-80*,·,15%
COC(=O)c1ccccc1NC(=O)CN1C(=O)C2CCCN2c2ncc(Cl)cc21 (stereo unspecified),5%,?,2.9µM*,·,-15%,-14%
CCOCCCNC(=S)Nc1ccc2nc(N3CCOCC3)cc(C)c2c1,1%,-36%,-25%,-26,15µM*,-17%
CC(=O)Nc1ccc(-c2ccnc3c2CC(C(=O)NCc2ccco2)O3)cc1 (stereo unspecified),·,·,·,-70*,·,·
COc1ccc(CN(C)C(C)C(=O)Nc2ccc(S(=O)(=O)N3CCCC3)cc2)c(OC)c1OC (stereo unspecified),1%,9%,7.4µM*,·,4.1µM*,·
O=C(CN1CCN(c2ccc([N+](=O)[O-])cc2)CC1)c1ccccc1,0%,11µM*,·,47,?,-12%
CCOC(=O)COc1ccccc1C(=O)c1cnn(-c2ccccc2)c1,0%,-1%,·,35,41%,-28%
Cc1ccc2[nH]c(=O)c(C(c3nnnn3CC3CCCO3)N3CCCc4ccccc43)cc2c1 (stereo unspecified),0%,-18%,13µM*,15,20%,11%
CCn1ncc(Br)c1C(=O)Nc1c(C)nn(Cc2c(F)c(F)c(F)c(F)c2F)c1C,?,5%,-11%,-30,?,?
CC1(C)C(=O)Nc2ccccc2N1C(=O)COC(=O)c1ccc(Cl)c(S(=O)(=O)NCc2ccccc2)c1,3%,19%,?,-16,·,?

# Screens (PubChem BioAssay)
